The values that follow come from the supplement of paper PMC6555819.

The experiment deals with FXR:RXRa (NR concentration 270 nM, RXRa partner concentration 90 nM). Description: PBM binding z-score (relative to random genomic background probes); higher = stronger binding; sequences stand for … in GC…GCGATTGACAGCGTAGAATGAAGG
Summed up:
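Each nuclear receptor dimer, without ligand, was incubated for 1 h on custom Agilent 4×180K protein-binding microarrays. Binding was detected with antibodies against each partner (one per run), and scanned fluorescence was regression-normalized. The binding z-scores are referenced to random human genomic background probes.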
In turn, CCCCGGAGGACAGAAGGTCAGAGCTGTCCGCTTT gave a PBM binding z-score of 0.952.
In turn, CCTACGGGGCCAAAGGTCATTGATTCCAATGCTC yielded a PBM binding z-score of 5.67.
The result for TAGCCTAGCTCATTCAGGGGCCAGTATAGAAAGC reads -0.836; that for TAGCCTAGGTCATTGGGCTAGTATAGTACGCATC, 4.29.
The result for ATATGTAGGTTAGGGTCATTCCGAAAGTAGGGAA reads 4.95; that for GACACAGGGTCAGCTAGAGGCCAGAGTATGGAAA, 4.61; that for CGAACTAGGCCACCAGGACAGTGAAGAGGTTGGA, -0.158.
Then CCGTACGGGTCAAGGTTATAGCACGGGTGGTACG, with 5.23; and CCTACAGGGCCAAAGGTCATTGATTCCAATGCTC, with 5.3.
Sequence CCTACTGGGCCATCAGGTGATTGATATCAACGTT had a PBM binding z-score of -0.454.
The result for ATCGAATGGTCGAAGGTGAGTATACCCACCCGAA reads -0.229; that for CCTAGTTGGTCAGGAGGTCACAAACCGGATATGA, 3.32.
Then ATACGTAGGTTACATCCGGGTCATTCAGGCTATG, with 2.32; and CCTTACGGGTCACTGACAGGTCATAGCATTTGGA, with 5.83; and CCTAGTTGGTCAGGAGGCCACACACCGGATATGA, with 0.457.
Then CGAACTAGGTCACCTGGACAGTGAAGAGGTTGGA, with 3.92.
The sequence CGAACTAGGTCACCATGACAGTGAAGAGGTTGGA yielded a PBM binding z-score of 3.62.
Consider CCTACTGGGCCAAAAATGTCATTGATGCCGATAA, for which the PBM binding z-score is -0.451.
The result for CGCACTAGGTCACCAGGACAGTGAAGAGGTTGGA reads 3.84; that for CGAACTATGTCACCAGGACAGTGAAGAGGTTGGA, 0.32; that for ATACCAAGGTTATCGTGAGGTCGTTGATACTAAC, 3.14.
The result for CCTACTGGGCGACGAAAGGTCATTGATTCAGTGA reads 3.21; that for ATATGTAGGTTAGGATCATTCAGAAAGTAGGGAA, 0.633.
The result for CGAGCTAGGTCACCAGGACAGTGAAGAGGTTGGA reads 3.66; that for CCAGAAAGGTGAAAGGTAACTCAGTCTGGTACGC, 2.31; that for CGTCAAAGTTCAACTAAGGTAACGTATAGCACGC, 7.12.
The sequence CGCACTAGGTCAAAGGACAGTGAAAGGCGACGTA yielded a PBM binding z-score of 4.07.
In the case of CGAACTAGGTTACCAGGACAGTGAAGAGGTTGGA, the PBM binding z-score was -0.174.
Regarding ATATGTAGGTTAGGGTCGTTCAGAAAGTAGGGAA, the PBM binding z-score worked out at 2.59.
Then CGAACTAGGTCAAAGGACAGTGACAGGCGACGTA, with 4.22; and CGTCCAAGGGCAGCAGGTCAGTGAAAGCGACGTG, with 0.137; and CGAACTAGGTCACCAGGACACTGAAGAGGTTGGA, with 3.92.
The result for GCTTACGGGTCAAAGGTTACAGCATGAATAGAAT reads 8.04; that for TTACCAAGGTGAAAGGTCGTTGAAGCACGCCTTG, 4.16.
The result for CGAACTAGGTCAAAGGACAATGAAAGGCGACGTA reads 3.98; that for GCTTACGGGTCAAAGGTTATAGTATGAATAGAAT, 6.98.
Sequence CGTCCAAGGTCATAGGAGGTCACTGAAGACAGAT yielded a PBM binding z-score of 7.73.
Then ATCGAAAGGTCGACGAGGTGAGTATGCACCGTTT, with 4.61; and CGAACTAGGTCTCCAGGACAGTGAAGAGGTTGGA, with -0.128.
